Measurements: ChEMBL document CHEMBL4513154, “CO-ADD screening of Jain University (India) compounds”
Entries with a potency or affinity are not part of this list.

Assays:
Staphylococcus aureus = conditions: Concentration 32 ug.mL-1; ASSAY_TEST Inhibition of Bacterial Growth; detection method Absorption (OD600); MEDIA CAMHB; plate type 384well; NBS; CORNING #3640; time 18 hr
Escherichia coli = conditions: Concentration 32 ug.mL-1; ASSAY_TEST Inhibition of Bacterial Growth; detection method Absorption (OD600); MEDIA CAMHB; plate type 384well; NBS; CORNING #3640; time 18 hr

Question: With Cn1c(-c2cscn2)nc2cc(Cl)ccc21 as the molecule, how does the Inhibition (Staphylococcus aureus) read?
Answer: Its Inhibition is -4.5%.

Question: And the Inhibition (Escherichia coli)?
Answer: The Inhibition was -10.62%.

Question: What does the source list for Clc1ccc2c(c1)nc(-c1cscn1)n2Cc1ccccc1?
Answer: Inhibition (Staphylococcus aureus): -3.7%; Inhibition (Escherichia coli): -7.11%

Question: Which Inhibition (Staphylococcus aureus) does the source give for CCc1ccc(Nc2nc(N)c(-c3nc4ccccc4c(=O)n3-c3ccccc3)s2)cc1 here?
Answer: Its Inhibition is 14.54%.

Question: And the Inhibition (Escherichia coli)?
Answer: The Inhibition was -0.69%.

Question: Which Inhibition (Staphylococcus aureus) does the source give for Clc1ccc2nc(-c3cscn3)n(Cc3ccccc3)c2c1 here?
Answer: Its Inhibition is -8.96%.

Question: What about the Inhibition (Escherichia coli) of the same molecule?
Answer: The Inhibition was -8.13%.

Question: With N=C(Nc1ccccc1)c1cscn1 as the molecule, how does the Inhibition (Staphylococcus aureus) read?
Answer: Its Inhibition is -2.93%.

Question: And the Inhibition (Escherichia coli)?
Answer: Its Inhibition is 3.08%.

Question: What does the source list for Nc1nc(Nc2ccccc2)sc1-c1nc2ccccc2c(=O)n1-c1ccc(Cl)cc1?
Answer: Inhibition (Staphylococcus aureus): 3.1%; Inhibition (Escherichia coli): -14.74%

Question: Which Inhibition (Staphylococcus aureus) does the source give for Nc1nc(Nc2ccccc2)sc1-c1nc2ccccc2c(=O)n1-c1ccccc1 here?
Answer: Its Inhibition is 10.63%.

Question: What about the Inhibition (Escherichia coli) of the same molecule?
Answer: Its Inhibition is 1.98%.

Question: How did the Inhibition (Staphylococcus aureus) turn out when CCc1ccc(-n2c(-c3sc(Nc4ccccc4)nc3N)nc3ccccc3c2=O)cc1 was run?
Answer: The Inhibition was 9.22%.

Question: What about the Inhibition (Escherichia coli) of the same molecule?
Answer: The Inhibition was -7.31%.

Question: Which Inhibition (Staphylococcus aureus) does the source give for CCc1ccc(Nc2nc(N)c(-c3nc4ccccc4c(=O)n3-c3ccc(CC)cc3)s2)cc1 here?
Answer: Its Inhibition is 1.66%.

Question: What about the Inhibition (Escherichia coli) of the same molecule?
Answer: Its Inhibition is -1.71%.

Question: With Cn1c(-c2cscn2)nc2c(Cl)cccc21 as the molecule, how does the Inhibition (Staphylococcus aureus) read?
Answer: Its Inhibition is -0.57%.

Question: And the Inhibition (Escherichia coli)?
Answer: The Inhibition was -9.25%.

Question: Which results are given for O=[N+]([O-])c1ccc(Cn2c(-c3cscn3)nc3ccccc32)cc1?
Answer: Inhibition (Staphylococcus aureus): 0.92%; Inhibition (Escherichia coli): -6.04%

Question: How did the Inhibition (Staphylococcus aureus) turn out when N#Cc1ccc(Cn2c(-c3cscn3)nc3c(Cl)cccc32)cc1 was run?
Answer: Its Inhibition is -3.58%.

Question: What about the Inhibition (Escherichia coli) of the same molecule?
Answer: Its Inhibition is -8.14%.

Question: Clc1cccc2[nH]c(-c3cscn3)nc12 was tested. Which Inhibition (Staphylococcus aureus) did it give?
Answer: Its Inhibition is -11.71%.

Question: What about the Inhibition (Escherichia coli) of the same molecule?
Answer: Its Inhibition is -6.5%.

Question: What does the source list for N#Cc1ccccc1-c1ccc(Cn2c(-c3cscn3)nc3c(Cl)cccc32)cc1?
Answer: Inhibition (Staphylococcus aureus): 2.86%; Inhibition (Escherichia coli): 1.52%

Question: For Clc1cccc2c1nc(-c1cscn1)n2Cc1ccccc1, which Inhibition (Staphylococcus aureus) is on record?
Answer: Its Inhibition is -5.58%.

Question: And the Inhibition (Escherichia coli)?
Answer: The Inhibition was -9.3%.

Question: Which results are given for CC(C)c1ccc(Cn2c(-c3cscn3)nc3c(Cl)cccc32)cc1?
Answer: Inhibition (Staphylococcus aureus): 1.32%; Inhibition (Escherichia coli): -0.45%

Question: With N#Cc1ccccc1-c1ccc(Cn2c(-c3cscn3)nc3cc(Cl)ccc32)cc1 as the molecule, how does the Inhibition (Staphylococcus aureus) read?
Answer: Its Inhibition is -3.28%.

Question: And the Inhibition (Escherichia coli)?
Answer: Its Inhibition is -8.05%.

Question: Which results are given for N#Cc1ccccc1-c1ccc(Cn2c(-c3cscn3)nc3ccc(Cl)cc32)cc1?
Answer: Inhibition (Staphylococcus aureus): -8.21%; Inhibition (Escherichia coli): -6.57%

Question: How did the Inhibition (Staphylococcus aureus) turn out when Nc1nc(Nc2ccc(Cl)cc2)sc1-c1nc2ccccc2c(=O)n1-c1ccccc1 was run?
Answer: The Inhibition was 3.07%.

Question: What about the Inhibition (Escherichia coli) of the same molecule?
Answer: The Inhibition was -2.8%.

Question: N#Cc1ccccc1-c1ccc(Cn2c(-c3cscn3)nc3ccccc32)cc1 was tested. Which Inhibition (Staphylococcus aureus) did it give?
Answer: The Inhibition was 0.09%.

Question: What about the Inhibition (Escherichia coli) of the same molecule?
Answer: Its Inhibition is -0.92%.

Question: With Fc1cc(Cn2c(-c3cscn3)nc3c(Cl)cccc32)cc(C(F)(F)F)c1 as the molecule, how does the Inhibition (Staphylococcus aureus) read?
Answer: Its Inhibition is 6.77%.

Question: And the Inhibition (Escherichia coli)?
Answer: Its Inhibition is 3.26%.

Question: Which Inhibition (Staphylococcus aureus) does the source give for CCc1ccc(Nc2nc(N)c(-c3nc4ccccc4c(=O)n3-c3ccc(Cl)cc3)s2)cc1 here?
Answer: The Inhibition was 11.42%.

Question: What about the Inhibition (Escherichia coli) of the same molecule?
Answer: Its Inhibition is 0.09%.

Question: Which Inhibition (Staphylococcus aureus) does the source give for N=C(Nc1ccccc1Cl)c1cscn1 here?
Answer: Its Inhibition is 4.17%.

Question: What about the Inhibition (Escherichia coli) of the same molecule?
Answer: The Inhibition was 18.4%.
